The results in this text go back to PubChem BioAssay (NCI).

Values joined by “and” are separate entries in the source; they are usually repeats but may differ in a detail not shown here. Equal entries are not always repeated. Compounds without any hit were thinned out: in the full panel of roughly 83,000, 20% have a hit.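 Step 1: grow cells in 96-well plates. Step 2: add test compound at a single concentration. Step 3: incubate 48 h. Step 4: record percent growth.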 A number with no mark means an inactive call. Active and inactive are the calls of the source. Rule for the calls: active = growth percent below 10; inactive = the rest.

This test deals with MDA-MB-468 breast. As to the kind of experiment: NCI-60 one-dose screen, 48 h (100 = growth as untreated, 0 = no growth, -100 = all killed). The following applies: 10 µM unless noted.
Turning to `O=C(COc1cc(O)c2c(=O)cc(-c3ccccc3)oc2c1)Nc1ccccc1`, the growth was 103%.

Regarding `CC1OS(=O)OC1C` (stereo unspecified), the growth was 96.4% and 96.2%.

As to `COc1ccc(-c2nc3sccn3c2-c2ccnc(S(C)(=O)=O)n2)cc1`, the growth is -25.9% (active).

With `O=C1c2cccc3c(-c4ccc(-c5nc6c7ccccc7c7ccccc7c6[nH]5)cc4)ccc(c23)C(=O)N1CCN1CCNCC1`, the growth is 81.5%.

With `O=C(CN(C(=O)Cn1c(=O)n2nnnc2c2ccccc21)c1ccccc1C(F)(F)F)Nc1ccc(C(F)(F)F)cc1`, the growth is 108%.

On to `Cn1nc(C(C)(C)C)cc1NC(=O)Cc1ccc(/C=C2\C(=O)Nc3ccccc32)cc1`, for which the growth is 20%.

Consider `CN1CCN(Cc2ccc(NC(=O)c3cncc(C#Cc4cnn5ccccc45)c3)cc2C(F)(F)F)CC1`, for which the growth was -36.1% (active).

In the case of `CN1C2C=CC(=O)C1C1C(=O)N(c3ccccc3)C(=O)C12` (stereo unspecified), the growth was 0.669% (active).

Take `O=C(c1ccccc1)C(Br)[N+](=O)[O-]` (stereo unspecified): the growth is 114%.

In the case of `O=S(=O)(NCCNc1nccc(-c2c(-c3cccc(F)c3)nc3occn23)n1)c1ccc(Br)cc1`, the growth was 67.7%.

With `COc1ccc(Cl)cc1NC(=O)c1cc2c([nH]1)-c1nc(N)sc1CCC2`, the growth is 103%.

As for `Cc1cc2cccnc2c2ncccc12`, the growth was -20.5% (active).

For the molecule `N#CSc1c[nH]c2cccc(/C=C/C(=O)/C=C(O)/C=C/c3cccc4[nH]cc(SC#N)c34)c12`, the growth was -55.8% (active).

Consider `COc1cc(/C=C/C(=O)c2ccc(Nc3nc(NCCO)nc(N4CCOCC4)n3)cc2)cc(OC)c1OC`, for which the growth is 2.9% (active).

As to `OCCCCc1nccc2c1[nH]c1ccccc12`, the growth is 92.9%.

As to `N#Cc1c(N)nc2c(c(-c3ccc(Cl)cc3)nn2-c2ccccc2)c1C#N`, the growth was 90.1% [100 µM].

In the case of `CCN1CCCC1CNC(=O)c1ncc(-c2ccc(C(F)(F)F)cc2)c(NC2CCCCCC2)n1` (stereo unspecified), the growth is 80.8%.

As for `CN(C)c1ccc(N=Nc2ccccn2)c(O)c1`, the growth was 3.89% (active).

Consider `O=c1c2c(c3ccccc3n1-c1ccccc1)NC(=S)NC2c1ccccc1` (stereo unspecified), for which the growth was 74.4%.

Take `CC(=O)NCNC(C)=O`: the growth was 103%.

With `CC1(C)CC[C@]23CC[C@]4(C)[C@H](CC[C@@H]5[C@@]6(C)CCCN(CO)C(C)(C)[C@@H]6CC[C@]54C)[C@H]2[C@H]1OC3`, the growth is 84.9%.

As to `O=c1[nH]c(-c2ccncc2)nc2sc3c(c12)CCCCCC3`, the growth is 99.2%.

Turning to `Cc1cc(NS(=O)(=O)c2ccc(N=Nc3cc(N=Nc4ccc(S(=O)(=O)Nc5cc(C)nc(C)n5)cc4)c4c(NC(=O)C(Cl)Cl)cccc4c3OC(=O)C(Cl)Cl)cc2)nc(C)n1` (tested in a mixture with another compound), the growth was 103% and 78.5%.

Turning to `CCN(CC)CCC(=O)c1cccc2ccccc12`, the growth is 84.5%.

`O=C(c1ccccc1)C(CN1CCOCC1)c1ccccc1` (stereo unspecified): the growth was -68.7% (active).

Take `COc1cc(-c2cc(-c3ccc(C)cc3)nc3nc(N)[nH]c(=O)c23)ccc1Oc1ccnc2cc(Cl)ccc12`: the growth was 52.3%.
